An excerpt weighted towards active compounds, which were near 2.2% of everything screened.
KLF5 inh: KLF5 expression inhibitors, primary screen, DLD-1 cells, luminescence. DLD-1 KLF5 promoter-luciferase reporter. inhibition, % at 5 µM. 290,000 tested, 0.23% active. AID 1700, 2009;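 active = inhibition above a per-plate limit of that plate's mean compound inhibition plus 3 SD, cut at about 60% in these data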;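 also: 0% = DMSO wells and 100% = LY294002 at 200 µM; higher means less KLF5 promoter-driven luciferase light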
BaF3 parental: parental Ba/F3 cell viability inhibition, counter-screen for JAK2V617F inhibitor project, murine pro-B, CellTiter-Glo luminescence; CellTiter-Glo ATP luminescence; inhibition, % at 5.6 µM; 220,000 tested, 1.1% active; AID 1486, 2009;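 active = inhibition above a per-campaign cutoff, the mean inhibition of all tested compounds plus 3 SD, cut at about 27% in these data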;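 also: 0% = DMSO wells and 100% = JAK Inhibitor I control wells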
APP 5UTR inh: inhibitors of APP translation via 5'UTR reporter, primary screen, APP 5'UTR luciferase, SH-SY5Y cells; SH-SY5Y APP 5'UTR-luciferase reporter, luminescence; inhibition, % at 2 µM; 190,000 tested, 0.82% active;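 active = inhibition above a set limit, derived from the sample mean plus 3 SD, cut at about 45% in these data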
Ba/F3 V617F tox: reduced viability of JAK2V617F-dependent Ba/F3 cells, primary screen, JAK2V617F inhibitor project, cell-based, Ba/F3 EpoR-JAK2V617F, luminescence | 220,000 tested, 1.1% active | inhibition, % at 5.6 µM | ATP luminescence;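 active = inhibition above the campaign mean plus 3 SD over all tested compounds, cut at about 24% in these data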;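 also: cytokine-independent growth of Ba/F3 cells driven by EpoR plus mutant JAK2; 0% = DMSO-treated cells and 100% = JAK inhibitor I control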
IEC-6 tox: cytotoxicity in IEC-6 intestinal epithelial cells, primary screen, cytotoxicity control for KLF5 inhibitor project, cell-based, luminescence; IEC-6 cytotoxicity, luminescence viability; inhibition, % at 5 µM; 290,000 tested, 0.78% active; in the data active = inhibition above about 22%;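 also: 0% = plate median of test compound wells and 100% = cytotoxic reference compound wells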
aSyn UTR inh: MLPCN primary screen, SNCA 5' untranslated region; inhibition, % (tested at 7.5 µM); alpha-synuclein 5'UTR reporter, inhibitor activity; 300,000 tested, 0.82% active; AID 1813, 2009; in the data active = inhibition above about 60%;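 also: H4 neuroglioblastoma cells stably carrying SNCA 5'UTR luciferase fusion; 0% = DMSO wells and 100% = positive control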
BaF3 parental 2: parental Ba/F3 cell viability inhibition, counter-screen for JAK2V617F inhibitor project, murine pro-B, CellTiter-Glo luminescence; shares compounds with Ba/F3 V617F tox; inhibition, % at 5.6 µM; 580 tested, 31% active; cells kept alive by added IL-3;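 active = cell growth inhibition above the hit limit set in the earlier mutant JAK2 cell screen, cut at about 27% in these data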;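 also: plate controls were DMSO-treated cells for no effect and JAK Inhibitor I control wells for full effect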
JAK2V617F conf: viability loss in Ba/F3 EpoR-JAK2V617F cells, confirmation, JAK2V617F inhibitor project, cell-based, luminescence, triplicate; AID 1521, 2009; CellTiter-Glo luminescence; shares compounds with Ba/F3 V617F tox; inhibition, % at 5.6 µM; 580 tested, 66% active;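 active = mean inhibition above the hit cutoff derived in the earlier primary screen, cut at about 25% in these data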;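 also: 0% = DMSO-treated cells and 100% = JAK inhibitor I control wells; higher means lower luminescence from reduced cell ATP and viability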
Active calls of the source: *; ? = inconclusive; · = not tested or not shown.

SMILES	KLF5 inh	BaF3 parental	APP 5UTR inh	Ba/F3 V617F tox	IEC-6 tox	aSyn UTR inh	others
CCCCn1c(=N)n(CC(O)COc2ccc(C)cc2)c2ccccc21 (centres undefined)	-1.7	16.2	10.7	64.9*	7.0	1.1	BaF3 parental 2=5.1;JAK2V617F conf=47.9*
CC1(C)CC(=O)C(N=Nc2cc(Cl)c(Cl)c(Cl)c2)=C(O)C1	-10.8	-0.7	5.6	-4.2	-7.8	-9.1
O=C(CN(Cc1ccc(Cl)cc1)S(=O)(=O)c1ccccc1)NCC1CCCO1 (centres undefined)	-21.8	·	·	·	-5.8	4.7
Cc1ccc(Cn2ccsc2=NC(=O)CCl)cc1	-30.7	3.6	-0.8	69.1*	92.6*	·	BaF3 parental 2=3.1;JAK2V617F conf=97.5*
O=C(/C=C/c1ccccc1[N+](=O)[O-])NCCCN1CCCC1=O	-27.9	·	·	·	-8.0	-18.2
Cn1cnc([N+](=O)[O-])c1S(=O)(=O)c1ccc(Cl)cc1	-1.5	-1.6	10.8	26.3*	11.0	18.4	BaF3 parental 2=0.9;JAK2V617F conf=68.8*
CCCNC(=O)c1nnsc1S(=O)c1ccc(Cl)cc1 (centres undefined)	4.8	-2.6	94.5*	54.8*	13.9	-53.9	BaF3 parental 2=41.6*;JAK2V617F conf=99.1*
Cc1ccc(N(CC(O)CN2C(=O)NC(C)(C)C2=O)S(=O)(=O)c2ccc(C)cc2)cc1 (centres undefined)	1.1	1.7	·	25.4*	1.3	-15.8	BaF3 parental 2=0.3;JAK2V617F conf=-1.1
Cc1noc(C)c1C(=O)N1CCCC1	-30.2	3.9	4.7	2.8	2.0	-9.2
CCN1CCN(C(c2ccc(C(F)(F)F)cc2)c2ccc3cccnc3c2O)CC1 (centres undefined)	29.4	·	·	·	15.0	25.2
c1ccc(Sc2cccc3ccccc23)c(CNC2=NCCN2)c1	-11.8	10.1	-11.9	34.4*	9.3	?	BaF3 parental 2=39.3*;JAK2V617F conf=47.9*
CCOC(=O)c1c(NC(=O)/C=C/C(=O)O)sc(C)c1-c1ccc(C(C)(C)C)cc1	-7.0	16.6	-5.3	27.6*	-0.1	-34.3	BaF3 parental 2=16.1;JAK2V617F conf=43.0*
CCOC(=O)Nc1ccc2c(c1)N(C(=O)CCN1CCOCC1)c1ccccc1S2=O (centres undefined)	-48.0	3.6	13.2	40.9*	9.6	-53.4	BaF3 parental 2=-1.6;JAK2V617F conf=23.2
Cc1ccc(Cl)cc1N1CCN(CC(O)COCc2ccco2)CC1 (centres undefined)	-14.3	10.0	-28.2	98.5*	5.7	-15.3	BaF3 parental 2=-6.0;JAK2V617F conf=0.1
CN1c2ccccc2C(C)(C)[C@]12C=Cc1cc(O)ccc1O2	-13.2	61.3*	-7.1	73.8*	7.0	-7.5
Cc1ccccc1OCCN1C(=O)C(=O)c2cccc(C)c21	-22.7	9.1	·	2.3	9.5	-15.6
COc1ccc(OC)c(S(=O)(=O)NC2CCSc3ccccc32)c1 (centres undefined)	-0.8	·	·	·	-2.7	3.4
O=C(NC1CCc2ccccc21)c1cc(COc2c(F)cccc2F)on1 (centres undefined)	-24.3	2.5	·	1.8	8.5	2.8
CC(C)CN(C(=O)COC(=O)c1ccccn1)c1c(N)n(Cc2ccccc2)c(=O)[nH]c1=O	·	·	·	·	·	0.8
O=C(O)c1cccnc1C(=O)c1ccccc1	·	·	·	·	·	-13.5
CCOc1ccc(C(=O)Nc2ncccc2Cl)cc1	-119.8	3.8	-42.5	-0.7	5.4	-116.4
NC(=S)N=Nc1ccc(NN=C(N)N)cc1	-7.3	·	·	·	-7.4	68.4*
Cc1ccsc1/C=N/Nc1cccc(C(=O)O)c1	11.1	3.4	42.3	-0.2	-6.4	105.0*
Oc1[nH]c2ccccc2c1N=Nc1nc(Nc2ccccc2)nc(N2CCOCC2)n1	-16.8	-12.2	·	-1.3	0.6	-2.4
COc1ccc(C)cc1NC(=O)C1CCCN(S(=O)(=O)c2cccc3cccnc23)C1 (centres undefined)	-43.8	·	·	·	3.0	22.2
SMILES	KLF5 inh	BaF3 parental	APP 5UTR inh	Ba/F3 V617F tox	IEC-6 tox	aSyn UTR inh	others
O=C(c1cnn2c(C(F)F)cc(-c3ccccc3)nc12)N1CCc2ccccc21	-8.3	4.4	-24.7	2.8	-1.4	0.9
COc1cccc2c1C(=O)c1c(O)c3c(c(O)c1C2=O)C[C@](O)(C(C)=O)C[C@H]3O[C@@H]1C[C@@H](N)[C@@H](O)[C@@H](C)O1	·	·	·	·	·	111.2*
Cc1ccccc1N=Nc1c(C)[nH]n(-c2ccccc2)c1=O	-43.0	6.0	6.7	-1.0	-0.9	·
Cc1cc(C)cc(OCC(=O)Nc2nc(-c3cccnc3)cs2)c1	-34.5	·	·	·	-6.6	17.9
COc1ccc(CCNC(=O)Cc2ccsc2)cc1	10.0	·	·	·	1.8	-17.5
NS(=O)(=O)c1ccc(NC2=CC(=O)C(=O)c3ccccc32)cc1	-34.5	·	·	·	-2.3	51.1
Oc1c(C(Nc2cccc(C(F)(F)F)c2)c2ccncc2)ccc2cccnc12 (centres undefined)	6.6	4.3	14.0	-1.1	-1.4	81.9*
O=S(=O)(c1ccc(Cl)cc1)N1CCN(Cc2ccc(O)c3ncccc23)CC1	6.1	2.0	33.6	-0.3	1.9	77.2*
Nc1ncccc1OCc1ccc(Cl)c(Cl)c1	-183.0	4.7	·	0.6	-9.0	-148.6
COc1ccccc1NS(=O)(=O)c1cccc(-n2c(O)c(C=Nc3ccccc3C(=O)O)c3ccccc3c2=O)c1	5.8	8.0	·	24.4*	8.4	-66.4	BaF3 parental 2=8.4;JAK2V617F conf=31.9*
N#CC1=C(N)Oc2cc(O)ccc2C1c1cccnc1 (centres undefined)	-11.7	2.9	-11.5	-4.2	-4.4	2.3
O=C(Cc1ccccc1)Nc1cccc(N2C(=O)C=CC2=O)c1	-5.5	3.6	66.7*	-0.9	0.5	5.0
COC1=C(Nc2ccc(OC)cc2)C(=O)c2ccccc2C1=O	-25.5	5.0	-11.2	-1.0	-7.3	-161.5
O=C(N/N=C/c1cc([N+](=O)[O-])ccc1O)c1cccc2cc[nH]c12	46.4	3.5	·	33.9*	11.4	68.0*	BaF3 parental 2=6.5;JAK2V617F conf=28.4*
Cn1nc(-c2ccc(N3CCCCC3)c(NC(=O)c3ccco3)c2)c2ccccc2c1=O	-20.3	4.4	11.2	-0.1	-1.4	67.2*
O=C1OC(C(=O)NCc2ccccc2)Cc2ccccc21 (centres undefined)	-10.1	-1.2	-8.0	-2.1	-0.8	·
Cc1cccnc1Sc1c([N+](=O)[O-])ncn1C	-37.4	3.7	-2.0	-0.9	-2.3	-27.1
O=C(NC(=S)NCc1cccnc1)c1cc(Br)ccc1Cl	-30.3	·	·	·	8.6	8.6
O=C(Oc1c(CN2CCOCC2)cc(Cl)c2cccnc12)c1cccs1	8.4	3.4	27.1	0.6	16.5	107.7*
COc1ccc(C(C(=O)OC(C)CN(C)C)c2ccccc2)cc1 (centres undefined)	-23.5	5.2	-6.4	-0.3	-1.0	1.6
